Test [1] is described as follows: qHTS assay to identify small molecule agonists of the constitutive androstane receptor (CAR) signaling pathway - cell viability counter screen (AID 1224836). Also: nearly all actives have a fitted effect of over 45% in size. Also: potency is read from the fitted curve at half-maximal effect. The essentials: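 HepG2 cells stably carrying hCAR and a CYP2B6-2.2kb reporter; 15-concentration compounds plus PK11195 (final 0.75 uM), 23 hr at 37 C/5% CO2. Viability read by CellTiter-Fluor fluorescence.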
For orientation: qHTS replaces the single test concentration by a dilution series.

Test [2] is described as follows: qHTS assay to identify small molecule antagonists of the constitutive androstane receptor (CAR) signaling pathway - cell viability counter screen (AID 1224837). Also: nearly all actives have a fitted effect of over 45% in size. Also: potency is read from the fitted curve at half-maximal effect. The essentials:
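In quantitative HTS format, compounds at 15 concentrations were applied to HepG2 cells double-transfected with hCAR and CYP2B6-2.2kb under 50 nM CITCO stimulation; live-cell protease activity was read after 23 hr via CellTiter-Fluor.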

The target of test [3] is Nuclear receptor subfamily 1 group I member 3 (Homo sapiens) (UniProt Q14994). The test can be described thus: qHTS assay to identify small molecule antagonists of the constitutive androstane receptor (CAR) signaling pathway (AID 1224838). Also: nearly all actives have a fitted effect of over 40% in size. Also: potency is read from the fitted curve at half-maximal effect. The essentials: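 CITCO-stimulated (50 nM final) HepG2 cells stably transfected with hCAR and CYP2B6-2.2kb luciferase were exposed to compounds at 15 concentrations for 24 h at 37 C/5% CO2. A luciferase reagent was added and luminescence recorded after 30 min.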
Chain of Nuclear receptor subfamily 1 group I member 3 (Homo sapiens) (Q14994 whole entry, looked up): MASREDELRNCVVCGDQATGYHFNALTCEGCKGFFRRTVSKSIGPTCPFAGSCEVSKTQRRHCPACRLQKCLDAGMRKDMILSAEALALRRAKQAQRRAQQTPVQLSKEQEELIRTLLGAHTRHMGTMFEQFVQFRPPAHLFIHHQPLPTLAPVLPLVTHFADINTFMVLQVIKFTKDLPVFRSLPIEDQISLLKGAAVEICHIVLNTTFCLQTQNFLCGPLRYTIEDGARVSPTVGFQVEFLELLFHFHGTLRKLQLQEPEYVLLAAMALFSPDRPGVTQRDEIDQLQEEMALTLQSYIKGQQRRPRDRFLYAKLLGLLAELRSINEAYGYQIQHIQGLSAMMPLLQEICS

Test [4] shares this target. The test is described as follows: qHTS assay to identify small molecule agonists of the constitutive androstane receptor (CAR) signaling pathway (AID 1224839). Also: nearly all actives have a fitted effect of over 15% in size. Also: potency is read from the fitted curve at half-maximal effect. The essentials:
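HepG2 cells stably co-transfected with hCAR and a CYP2B6-2.2kb luciferase reporter; compounds at 15 concentrations with 0.75 uM PK11195 present. After 24 hr at 37 C, luciferase read by ONE-Glo luminescence.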

A short description of test [5]: qHTS assay to identify small molecule antagonists of the estrogen related receptor signaling pathway with the pleiotropic PPARgamma coactivator (PGC) from Tox21 10K library (AID 1224841; call rule not given here; also: actives are mostly falling curves and most rising ones were filed inactive; nearly all actives have a fitted effect of over 50% in size; also: potency is read from the fitted curve at half-maximal effect). The essentials: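 In the PGC/ERR line, DMSO solutions of test chemicals are pin-delivered to 2,000 cells/well six hours after dispensing. Following eighteen hours' incubation, One-Glo reagent is added and luminescence recorded.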

Test [6] in a line: qHTS assay to identify small molecule agonists of the estrogen related receptor signaling pathway with the pleiotropic PPARgamma coactivator (PGC) from Tox21 10K library (AID 1224842). Also: nearly all actives have a fitted effect of over 15% in size. The essentials:
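PGC/ERR reporter cell line, 2,000 cells per well, incubated 6 h at 37 C before 23 nL compound in DMSO was added. After 18 h at 37 C, One-Glo luminescence read following 30 min at room temperature.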

Test [7] addresses Thyrotropin receptor (Homo sapiens) (UniProt P16473). The test is described as follows: qHTS assay to identify small molecule agonists of the thyroid stimulating hormone receptor (TSHR) signaling pathway (AID 1224843; calls by dose curve; also: nearly all actives have a fitted effect of over 45% in size; also: potency is read from the fitted curve at half-maximal effect). The essentials:
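Agonist-mode screen: TSHR HEK293 cells received test chemicals for half an hour at room temperature, then HTRF cAMP detection reagents for one hour prior to fluorescence measurement. Each chemical ran as a 15-concentration series, triplicated.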

A short description of test [8]: qHTS assay to identify small molecule agonists of the hypoxia (HIF-1) signaling pathway - cell viability counter screen (AID 1224844; calls by dose curve; also: nearly all actives have a fitted effect of over 50% in size; also: potency is read from the fitted curve at half-maximal effect). The essentials: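 Same wells as the HIF-1 reporter screen; ME-180 cells carrying HRE-bla, 17 hr treatment at 37C; CellTiter-Glo luminescence read after 30 min at room temperature.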
Test [9] in a line: qHTS assay to identify small molecule agonists of H2AX - cell viability counter screen (AID 1224847; calls by dose curve; also: nearly all actives have a fitted effect of over 30% in size; also: potency is read from the fitted curve at half-maximal effect). The essentials: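 CHO-K1 cells plated overnight at 37C, then exposed 3 h at 37C to compounds at 15 concentrations (0.76% DMSO final). Viability by CellTiter-Glo luminescence after 30 min at room temperature.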
The nature of test [10]: qHTS assay to identify small molecule antagonists of the estrogen related receptor (ERR) signaling pathway from Tox21 library (AID 1224848). Also: nearly all actives have a fitted effect of over 50% in size. Also: potency is read from the fitted curve at half-maximal effect. The essentials: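 Quantitative high-throughput format: ERR reporter cells (2,000/well) pre-incubated 6 h, treated 18 h at 37 C with compounds in DMSO alongside positive and negative controls, then read by ONE-Glo luminescence.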
Test [11] is described as follows: qHTS assay to identify small molecule agonists of the estrogen related receptor (ERR) signaling pathway from Tox21 library (AID 1224849; calls by dose curve; also: nearly all actives have a fitted effect of over 15% in size). To be noted: ERR reporter cell line, ONE-Glo luciferase, 18 h; at 92.4 µM (top of the series) unless noted. The essentials:
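Reporter cells (ERR, NTP source) treated with Tox21 10K compounds 18 h, 37 C. Readout: ONE-Glo luminescence, 30 min RT.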

Test [12] can be described thus: A CellTox Green Cytotoxicity Assay to monitor cytotoxicity in HEK293 cells - 0 hour (AID 1224869). Also: nearly all actives have a fitted effect of over 50% in size. The essentials:
(§1)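 Homogeneous no-lysis format: HEK293 cell suspension mixed with CellTox Green reagent, seeded, incubated 5 h at 37 C/5% CO2, then dosed by pintool with compound in DMSO.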

Test [13] in a line: qHTS RealTime-Glo MT Cell Viability Assay in HepG2 cells - 40 hour (AID 1224870). Also: nearly all actives have a fitted effect of over 50% in size. Also: potency is read from the fitted curve at half-maximal effect. The essentials: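 HepG2 cells (600/well) mixed with RealTime-Glo MT reagent, settled 5 h at 37 C/5% CO2 before compound addition. Nonlytic NanoLuc luminescence from viable-cell prosubstrate reduction read repeatedly during 40 h treatment at 37 C.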
Test [14] in a line: qHTS assay to identify small molecule agonists of H2AX (AID 1224845; active = well fitted activation curve with a large enough effect in the signal ratio in the repeat runs, not every such curve was filed as active; the % refers to the signal ratio). The essentials: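 Wild-type CHO-K1 cells, plated overnight, exposed 3hr at 37C to 15 concentrations (0.76% DMSO final). Lysed, then HTRF anti-pH2AX (S139) cryptate and anti-H2AX-d2 antibodies, 24 hr room temperature; 665/620 nm emission read.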
The nature of test [15]: qHTS RealTime-Glo MT Cell Viability Assay in HEK293 cells - 32 hour (AID 1224868). Also: nearly all actives have a fitted effect of over 50% in size. Also: potency is read from the fitted curve at half-maximal effect. The essentials: (§2)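 Nonlytic real-time viability readout: viable cells convert prosubstrate to NanoLuc substrate, giving luminescence proportional to live cell number. HEK293, 600 cells/well, compound added after 5 h, continuous culture at 37 C.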
Test [16] in a line: A CellTox Green Cytotoxicity Assay to monitor cytotoxicity in HEK293 cells - 40 hour (AID 1224871). Also: nearly all actives have a fitted effect of over 45% in size. Also: potency is read from the fitted curve at half-maximal effect. The essentials: as §1
The nature of test [17]: qHTS RealTime-Glo MT Cell Viability Assay in HEK293 cells - 16 hour (AID 1224872). Also: nearly all actives have a fitted effect of over 50% in size. Also: potency is read from the fitted curve at half-maximal effect. The essentials: as §2
A short description of test [18]: qHTS assay to identify small molecule antagonists of the estrogen related receptor signaling pathway with the pleiotropic PPARgamma coactivator (PGC) from Tox21 10K library - cell viability counter screen (AID 1224840; active = well fitted cell-killing curve with a large enough effect in the repeat runs, not every such curve was filed as active; also: nearly all actives have a fitted effect of over 40% in size; also: potency is read from the fitted curve at half-maximal effect). The essentials:
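Viability counter screen, PGC/ERR cells: 17.5 h compound exposure at 37 C, CellTiter-Fluor fluorescence endpoint.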

A short description of test [19]: qHTS assay to identify small molecule agonists of the hypoxia (HIF-1) signaling pathway (AID 1224846; active = well fitted activation curve with a large enough effect in the signal ratio in the repeat runs, not every such curve was filed as active; the % refers to the signal ratio). The essentials: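 In ME-180 cells bearing an HRE-bla construct, 17 h treatment with DMSO-dissolved compounds at 37C was followed by CCF4-AM loading to quantify reporter induction.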
The nature of test [20]: qHTS RealTime-Glo MT Cell Viability Assay in HepG2 cells - 24 hour (AID 1224867). Also: nearly all actives have a fitted effect of over 50% in size. Also: potency is read from the fitted curve at half-maximal effect. The essentials: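 Luminescence read-out: viable HepG2 cells reduce a prosubstrate to a NanoLuc substrate, giving a signal proportional to live cell number. Reads taken at 0, 8, 16, 24, 32 and 40 h of compound exposure at 37 C.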

A number with no mark means an inactive call. Results filed as inconclusive are left out. Activity calls are given as the source filed them. Unless noted, calls follow the shape of the dose curve; as a rule, active = well fitted curve in the direction sought with a large enough effect in the repeat runs; inconclusive = weak or mixed curves; inactive = no such curve, though single readings can be large; an effect the other way counts as inactive or inconclusive.
% is scaled to controls: 0 for no effect and ±100 for the full control effect.

Chain of Thyrotropin receptor (Homo sapiens) (P16473 whole entry, looked up): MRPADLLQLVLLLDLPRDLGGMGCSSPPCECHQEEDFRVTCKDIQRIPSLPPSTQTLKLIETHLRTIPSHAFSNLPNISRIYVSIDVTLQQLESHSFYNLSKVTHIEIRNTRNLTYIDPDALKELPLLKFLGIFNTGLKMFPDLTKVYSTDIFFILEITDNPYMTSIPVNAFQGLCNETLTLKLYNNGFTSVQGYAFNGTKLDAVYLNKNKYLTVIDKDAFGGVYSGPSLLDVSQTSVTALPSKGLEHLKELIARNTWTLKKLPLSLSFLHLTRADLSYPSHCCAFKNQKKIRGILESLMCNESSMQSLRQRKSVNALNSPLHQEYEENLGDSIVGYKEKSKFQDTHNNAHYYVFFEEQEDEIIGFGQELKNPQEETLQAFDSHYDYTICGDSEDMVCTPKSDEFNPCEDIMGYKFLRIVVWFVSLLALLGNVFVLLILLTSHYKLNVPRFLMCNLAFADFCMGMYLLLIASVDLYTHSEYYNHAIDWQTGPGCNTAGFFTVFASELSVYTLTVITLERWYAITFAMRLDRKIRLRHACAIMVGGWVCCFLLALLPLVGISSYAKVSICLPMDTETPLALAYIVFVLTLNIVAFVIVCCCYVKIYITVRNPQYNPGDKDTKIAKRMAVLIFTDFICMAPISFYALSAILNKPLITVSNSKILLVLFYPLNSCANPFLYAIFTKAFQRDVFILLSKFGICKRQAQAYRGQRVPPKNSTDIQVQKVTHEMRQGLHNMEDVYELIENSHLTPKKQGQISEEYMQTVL

Regarding `C=C1C(C)(C)[C@@]2(Cl)C(Cl)[C@]1(Cl)C(Cl)(Cl)C2(Cl)Cl` (some centres undefined), the Potency entry in test [1], in test [2], in test [3], in [6], in test [12] and in test [13] was “inactive” throughout. Further, the Potency in test [4] is 21.3 µM (active); in test [5] it was 53.5 µM (active); in test [7], 13.4 µM (active); in test [8] it was 48.1 µM (active); in [9], 111 µM (active); in test [10], 60 µM (active). For the same compound, the activity change, positive = activation in test [11] is -68%.
For `CCCCN(CCCC)CCC(O)c1cc2c(Cl)cc(Cl)cc2c2cc(C(F)(F)F)ccc12` (centres undefined), the Potency result in test [1], in test [2], in test [3], in test [4], in test [7] and in [14] was “inactive” throughout. The Potency result in [15], in test [12], in test [16] and in test [17] was “inactive” each time. Further, the Potency in test [8] was 21.3 µM (active).
On to `NCCCCCCNCCCCCCN`, for which the Potency result in test [1], in test [2], in [3], in [18], in test [5] and in test [6] was “inactive” throughout. Moreover, the Potency result in test [8], in test [14], in test [9], in test [10], in [20] and in [15] was “inactive” throughout. The Potency entry in test [12], in test [13], in test [16] and in [17] was “inactive” each time. The result in test [19] was inactive. Besides, the activity change, positive = activation in test [11] is -13.7%.
As for `CC(=O)C=O`, the Potency result in test [1], in test [2], in [3], in [4], in test [18] and in test [8] was “inactive” throughout. The Potency entry in [9], in [20], in test [12], in [13], in test [16] and in test [17] was “inactive” in each case.
As to `Cc1cncc(C)c1`, the Potency entry in test [1], in test [2], in test [3], in [18], in [6] and in [7] was “inactive” each time. For the same compound, the Potency result in test [8], in test [9], in test [10], in test [20], in test [13] and in test [17] was “inactive” in each case. In addition, in [19], the call was inactive.
As for `CCN=C1C=CC(=C(c2ccc(N(CC)CC)cc2)c2ccc(N(CC)CC)cc2)c2ccccc21`, the Potency in test [1] is 6.08 µM (active); in [2] it was 6.08 µM (active); in test [3], 6.08 µM (active); in test [18], 9.63 µM (active); in [8], 21.7 µM (active); in [9], 35.5 µM (active). Moreover, the Potency in test [15] is 6.88 µM (active); in test [13] it was 19.4 µM (active); in test [16] it was 12.2 µM (active); in test [17] it was 13.7 µM (active). Also, the Potency entry in test [4] and in test [12] was “inactive” in each case.
For `CC1=C(/C=C/C(C)=C/C=C/C(C)=C\C=O)C(C)(C)CCC1`, the Potency result in test [1], in test [2], in test [3], in [8], in test [20] and in test [12] was “inactive” in each case. Further, the Potency entry in [13] is “inactive”. The Potency in test [4] is 23 µM (active); in test [7], 10.3 µM (active); in test [9] it was 107 µM (active). Further, the compound was classed as inactive in [19].
Regarding `CCC1(c2cnc[nH]2)Cc2ccccc2C1`, the Potency entry in [1], in test [2], in test [3], in test [4], in [18] and in test [14] was “inactive” throughout. Besides, the Potency result in test [9], in test [20], in [12], in [13], in [16] and in test [17] was “inactive” throughout.
Turning to `CCN(CC)CCNc1ccc(CO)c2sc3ccccc3c(=O)c12`, the Potency was 7.5 µM (active) in test [1]; 7.5 µM (active) in [2]; 2.66 µM (active) in test [3]; 8.41 µM (active) in [5]; 26.8 µM (active) in test [8]; 13.3 µM (active) in test [10]. Also, the Potency was 23.9 µM (active) in test [20]; 16.9 µM (active) in test [15]; 21.3 µM (active) in test [13]; 23.9 µM (active) in test [16]; 16.9 µM (active) in test [17]. For the same compound, the Potency entry in [4], in test [6], in test [14], in [9] and in test [12] was “inactive” throughout. In test [11], the activity change, positive = activation is -56.6% [at 42.5 µM].

These data come from PubChem BioAssay (Tox21).
